Results published in PubChem BioAssay AID1159580 (chemical genetic matrix, 2015).
Screen size: about 5,500 compounds; about 2,000 (36%) were called active. Roughly 18% stayed inconclusive and do not appear here. Cut-off read from the data, not from the text of the source: active = normalized growth mostly below about 0.91 (no sharp cut-off); inconclusive = no clear call, values can overlap the other calls; inactive = mostly above about 0.92. The list shows a part of the results.

Assay: chemical genetic growth profiling, strain panel (AID 1159580);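 note: tested at 20 µM; growth read once vehicle control cultures reached saturation at 30 °C; 1 = growth at the plate median or of vehicle wells; lower values mean less growth of the strain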
Details: growth OD

Measured: normalized growth

O=c1cc(-c2ccccc2)oc2cc(O)c(O)c(O)c12
active: S. cerevisiae deletion strains, locus YKL068W, hits give low values 0.855 | S. cerevisiae deletion strains, locus YKL085W, strain MDH1 (second series), hits give low values 0.84 | S. cerevisiae deletion strains, locus YKL085W, strain MDH1, hits give low values 0.84 | S. cerevisiae deletion strains, locus YKL160W, strain elf1, hits give low values 0.701 | S. cerevisiae deletion strains, locus YKL190W, strain CNB1, hits give low values 0.429 | S. cerevisiae deletion strains, locus YKR001C, strain vps1, hits give low values 0.376 | S. cerevisiae deletion strains, locus YKR026C, strain gcn3, hits give low values 0.572 | S. cerevisiae deletion strains, locus YKR091W, strain srl3, hits give low values 0.763 | S. cerevisiae deletion strains, locus YLL001W, strain dnm1, hits give low values 0.482 | S. cerevisiae deletion strains, locus YLL026W, hits give low values 0.57 | S. cerevisiae deletion strains, locus YLL041C, strain sdh2, hits give low values 0.649 | S. cerevisiae deletion strains, locus YLR027C, strain aat2, hits give low values 0.575 | S. cerevisiae deletion strains, locus YLR039C, strain RIC1, hits give low values 0.154 | S. cerevisiae deletion strains, locus YLR058C, strain SHM2, hits give low values 0.0829 | S. cerevisiae deletion strains, locus YLR102C, strain apc9, hits give low values 0.857 | S. cerevisiae deletion strains, locus YLR113W, strain HOG1, hits give low values 0.575 | S. cerevisiae deletion strains, locus YLR221C, strain rsa3, hits give low values 0.521 | S. cerevisiae deletion strains, locus YLR258W, strain gsy2, hits give low values 0.576 | S. cerevisiae deletion strains, locus YLR262C, strain YPT6 (second series), hits give low values 0.303 | S. cerevisiae deletion strains, locus YLR262C, strain YPT6, hits give low values 0.375 | S. cerevisiae deletion strains, locus YLR268W, strain sec22, hits give low values 0.176 | S. cerevisiae deletion strains, locus YLR320W, strain mms22, hits give low values 0.418 | S. cerevisiae deletion strains, locus YLR330W, strain CHS5, hits give low values 0.543 | S. cerevisiae deletion strains, locus YLR342W, strain FKS1 (second series), hits give low values 0.345 | S. cerevisiae deletion strains, locus YLR342W, strain FKS1, hits give low values 0.364 | S. cerevisiae deletion strains, locus YLR357W, strain rsc2, hits give low values 0.474 | S. cerevisiae deletion strains, locus YLR370C, strain arc18, hits give low values 0.427 | S. cerevisiae deletion strains, locus YLR371W, strain rom2, hits give low values 0.588 | S. cerevisiae deletion strains, locus YLR384C, strain iki3, hits give low values 0.327 | S. cerevisiae deletion strains, locus YLR418C, strain cdc73, hits give low values 0.303 | S. cerevisiae deletion strains, locus YML016C, strain PPZ1, hits give low values 0.399 | S. cerevisiae deletion strains, locus YML032C, strain rad52, hits give low values 0.165 | S. cerevisiae deletion strains, locus YML120C, strain ndi1, hits give low values 0.14 | S. cerevisiae deletion strains, locus YML124C, strain tub3, hits give low values 0.424 | S. cerevisiae deletion strains, locus YMR058W, strain fet3, hits give low values 0.223 | S. cerevisiae deletion strains, locus YMR078C, strain ctf18, hits give low values 0.547 | S. cerevisiae deletion strains, locus YMR125W, strain sto1, hits give low values 0.802 | S. cerevisiae deletion strains, locus YMR129W, hits give low values 0.568 | S. cerevisiae deletion strains, locus YMR205C, strain PFK2, hits give low values 0.294 | S. cerevisiae deletion strains, locus YMR223W, strain ubp8, hits give low values 0.464 | S. cerevisiae deletion strains, locus YMR231W, strain pep5, hits give low values 0.398 | S. cerevisiae deletion strains, locus YMR263W, strain SAP30, hits give low values 0.207 | S. cerevisiae deletion strains, locus YMR307W, strain GAS1, hits give low values 0.456 | S. cerevisiae deletion strains, locus YNL067W, strain RPL9B, hits give low values 0.401 | S. cerevisiae deletion strains, locus YNL071W, strain lat1, hits give low values 0.675 | S. cerevisiae deletion strains, locus YNL128W, strain TEP1, hits give low values 0.387 | S. cerevisiae deletion strains, locus YNL153C, strain GIM3, hits give low values 0.215 | S. cerevisiae deletion strains, locus YNL183C, strain NPR1, hits give low values 0.634 | S. cerevisiae deletion strains, locus YNL209W, strain ssb2, hits give low values 0.185 | S. cerevisiae deletion strains, locus YNL233W, strain BNI4, hits give low values 0.502 | S. cerevisiae deletion strains, locus YNL248C, strain rpa49, hits give low values 0.633 | S. cerevisiae deletion strains, locus YNL250W, strain rad50, hits give low values 0.76 | S. cerevisiae deletion strains, locus YNL271C, strain bni1, hits give low values 0.774 | S. cerevisiae deletion strains, locus YNL298W, strain CLA4, hits give low values 0.756 | S. cerevisiae deletion strains, locus YNL307C, strain MCK1, hits give low values 0.517 | S. cerevisiae deletion strains, locus YNL322C, strain KRE1 (second series), hits give low values 0.187 | S. cerevisiae deletion strains, locus YNL322C, strain KRE1, hits give low values 0.241 | S. cerevisiae deletion strains, locus YNR049C, strain mso1, hits give low values 0.714 | S. cerevisiae deletion strains, locus YNR052C, strain pop2, hits give low values 0.122 | S. cerevisiae deletion strains, locus YOL006C, strain TOP1, hits give low values 0.136 | S. cerevisiae deletion strains, locus YOL147C, strain pex11, hits give low values 0.187 | S. cerevisiae deletion strains, locus YOR001W, strain rrp6, hits give low values 0.325 | S. cerevisiae deletion strains, locus YOR061W, strain CKA2, hits give low values 0.545 | S. cerevisiae deletion strains, locus YOR069W, strain VPS5, hits give low values 0.617 | S. cerevisiae deletion strains, locus YOR070C, strain gyp1, hits give low values 0.782 | S. cerevisiae deletion strains, locus YOR080W, strain dia2, hits give low values 0.105 | S. cerevisiae deletion strains, locus YOR083W, strain WHI5, hits give low values 0.618 | S. cerevisiae deletion strains, locus YOR106W, strain vam3, hits give low values 0.221 | S. cerevisiae deletion strains, locus YOR136W, strain idh2, hits give low values 0.557 | S. cerevisiae deletion strains, locus YOR144C, strain elg1, hits give low values 0.202 | S. cerevisiae deletion strains, locus YOR184W, strain ser1, hits give low values 0.314 | S. cerevisiae deletion strains, locus YOR231W, strain MKK1, hits give low values 0.68 | S. cerevisiae deletion strains, locus YOR265W, strain rbl2, hits give low values 0.507 | S. cerevisiae deletion strains, locus YOR270C, strain vph1, hits give low values 0.169 | S. cerevisiae deletion strains, locus YOR290C, strain snf2, hits give low values 0.0825 | S. cerevisiae deletion strains, locus YOR316C, strain cot1, hits give low values 0.738 | S. cerevisiae deletion strains, locus YPL051W, strain arl3, hits give low values 0.328 | S. cerevisiae deletion strains, locus YPL055C, strain LGE1, hits give low values 0.443 | S. cerevisiae deletion strains, locus YPL078C, strain atp4, hits give low values 0.144 | S. cerevisiae deletion strains, locus YPL106C, strain sse1, hits give low values 0.582 | S. cerevisiae deletion strains, locus YPL240C, strain hsp82, hits give low values 0.671 | S. cerevisiae deletion strains, locus YPL241C, strain CIN2, hits give low values 0.57 | S. cerevisiae deletion strains, locus YPL256C, strain CLN2, hits give low values 0.693 | S. cerevisiae deletion strains, locus YPR119W, strain clb2, hits give low values 0.802 | S. cerevisiae deletion strains, locus YPR141C, strain kar3, hits give low values 0.849 | S. cerevisiae deletion strains, locus YPR163C, strain tif3, hits give low values 0.659 | S. cerevisiae deletion strains, locus YPR167C, strain met16, hits give low values 0.564 | S. cerevisiae deletion strains, strain wtn01, hits give low values 0.349 | S. cerevisiae strains, strain wild type, hits give low values 0.268
inactive: S. cerevisiae deletion strains, locus YKL009W, strain mrt4, hits give low values 0.97 | S. cerevisiae deletion strains, locus YOL012C, strain htz1 0.269
